# This is one part of a sample in which hits are shown more often than they occur.
# TDP1 cell CPT = DT40-hTDP1 cell growth loss with CPT. chicken DT40 Tdp1-/-;hTDP1 cells + 20 nM CPT, ATP luminescence, 48 h. Potency, µM (doses to about 46.2 µM), for the others: at the highest dose activity change, negative = growth inhibition, usual class: inhibitors. 420,000 compounds, 12% hits. AID 686979; further: potency means the concentration at half of the fitted maximal effect; nearly all actives have a fitted effect of over 55% in size
#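 Chicken DT40 Tdp1-/- cells stably complemented with human TDP1 were seeded at 400 cells/well in medium containing 20 nM camptothecin, exposed to pin-transferred compounds, and grown at 37 °C for at least 48 hr. Viability was read as ATP luminescence.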
# DT40 TDP1 no CPT = qHTS for Inhibitors of human tyrosyl-DNA phosphodiesterase 1 (TDP1): qHTS in cells in absence of CPT; DT40 Tdp1-/- hTDP1 cells, no CPT, ATP luminescence, 48 h; Potency, µM (top dose mostly 46.2 µM), for inactives: at the top dose activity change, negative = growth inhibition, hits mostly inhibitors; 420,000 compounds, 15% hits; AID 686978, 2013; further: potency means the concentration at half of the fitted maximal effect; nearly all actives have a fitted effect of over 55% in size
#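 Cells were dispensed at 400 per well, compounds added by pin tool, plates incubated ≥48 hr at 37 °C, then CellTiter-Glo added for 30 min at room temperature before luminescence reading. Line: DT40 Tdp1-/- complemented with hTDP1; camptothecin omitted.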
# HT1080-NT tox = kills 2HG-producing HT-1080-NT fibrosarcoma cells | HT-1080-NT fibrosarcoma viability, CellTiter-Glo ATP luminescence, 48 h | 360,000 compounds, 1.6% hits | Potency, µM (series often up to 46.1 µM), inactives show top-dose activity, negative = less viability, hits mostly cytotoxic;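 further: NT is the 2HG producing partner of a matched IDH1 knockdown line; potency means the concentration at half of the fitted maximal effect; 0% = DMSO-treated cells and -100% = media-only wells without cells; nearly all actives have a fitted effect of over 55% in size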
#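 A 48-hour cytotoxicity screen used HT-1080-NT cells plated 2 hours before compound delivery. ATP-based CellTiter-Glo luminescence measured viability, normalized to DMSO and no-cell controls.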
# HT1080 IDH1KD tx = kills HT-1080 cells with IDH1 knockdown | HT-1080 IDH1 knockdown viability, ATP luminescence, 48 h | Potency, µM (doses to about 46.1 µM), for the others: at the highest dose activity, negative = toxicity, actives largely listed as cytotoxic | 360,000 compounds, 2% hits;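 further: potency means the concentration at half of the fitted maximal effect; 0% = DMSO wells and -100% = cell-free medium wells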
#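 Using the IDH1-knockdown HT-1080 line run in the same batch and compound series as the NT line, viability after 48 h at 37 °C was determined by CellTiter-Glo luminescence and expressed as % activity.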
# IL-1B inflam inh = inhibitors of inflammasome signaling (IL-1 beta secretion); activity change, % at 57.5 µM; 360,000 compounds, 4.7% hits; THP-1 LPS/ATP IL-1B secretion, AlphaLISA, 16 h; hits give low values; in the data active means activity change below about -50%; inconclusive means mostly about -30% to -49%
#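 Secreted IL-1B measured by AlphaLISA bead assay after 16 h compound exposure of THP-1 cells; compounds (final up to 57.5 uM) added 1 h before LPS (250 ng/mL) and ATP (1.25 mM) stimulation; lower signal means less secretion.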
# ALOX12 inh = ALOX12 (human) lipoxygenase inhibition | purified 12hLO, xylenol orange hydroperoxide absorbance | Potency, µM (titrated, usually from 108 µM), for inactives: top-dose activity change, negative = inhibition, hits mostly inhibitors | 580,000 compounds, 1.1% hits; further: potency means the concentration at half of the fitted maximal effect
# Target sequence (P18054 whole entry, looked up): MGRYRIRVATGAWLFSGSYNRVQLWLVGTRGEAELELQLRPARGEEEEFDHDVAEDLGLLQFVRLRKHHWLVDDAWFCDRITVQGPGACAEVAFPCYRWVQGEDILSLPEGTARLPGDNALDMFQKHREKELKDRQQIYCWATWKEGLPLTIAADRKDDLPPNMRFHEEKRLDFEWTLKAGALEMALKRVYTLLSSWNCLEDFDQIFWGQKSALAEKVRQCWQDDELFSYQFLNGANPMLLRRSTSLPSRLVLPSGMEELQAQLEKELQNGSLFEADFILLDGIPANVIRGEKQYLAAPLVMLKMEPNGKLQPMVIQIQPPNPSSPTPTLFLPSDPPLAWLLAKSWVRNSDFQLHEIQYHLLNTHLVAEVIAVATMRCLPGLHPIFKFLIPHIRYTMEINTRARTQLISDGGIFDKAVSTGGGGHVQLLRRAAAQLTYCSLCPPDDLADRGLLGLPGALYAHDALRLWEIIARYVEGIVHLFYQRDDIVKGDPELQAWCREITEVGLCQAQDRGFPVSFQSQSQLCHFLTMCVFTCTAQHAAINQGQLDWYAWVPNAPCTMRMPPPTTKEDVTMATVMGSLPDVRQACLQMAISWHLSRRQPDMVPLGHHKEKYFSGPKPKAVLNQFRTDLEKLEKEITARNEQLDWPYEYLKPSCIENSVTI
#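 Purified human 12hLO (150 nM final) in 25 mM Hepes, 0.01% Triton X-100, pH 7.0 was preincubated 15 min at room temperature with compound. Then 40 uM arachidonic acid was added, 30 min. Hydroperoxide was read by Fe-XO absorbance ratio 573/405 nm.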
# The depositor's hits bear a star; ? = inconclusive; . = no result shown; [ ] = dose if it differs, or a comment. Unless noted, the call rests on the fitted dose curve; in most records, active means well fitted curve in the direction sought with a large enough effect; inconclusive means small, poorly fitted or top-dose-only effect, or another doubt; inactive means no such curve, though single readings can be large; an effect the other way counts as inactive or inconclusive. Unless noted, on the % scale 0 is the no-effect control and ±100 the full control effect.
SMILES,TDP1 cell CPT,DT40 TDP1 no CPT,HT1080-NT tox,HT1080 IDH1KD tx,IL-1B inflam inh,ALOX12 inh
CC(OC(=O)C1CC1)C(=O)Nc1ccc([N+](=O)[O-])cc1Cl (stereo not drawn),-4.0%,4.2%,13.1%,8.3%,-2.1,-5.4%
CC(=O)NC1CC2(CCN(C(=O)C3CCN(C)CC3)CC2)c2ccccc21 (stereo not drawn),.,.,.,.,.,9.1%
COCCNC(=O)Cn1cc(C(=O)c2ccco2)c2ccccc21,17.5%,1.0%,-2.4%,0.0%,8.2,0.0%
CCCn1c(SCC(=O)Nc2ccccc2CC)nnc1C(C)C,20.6µM*,18.4µM*,2.1%,?,21.8,0.0%
COc1cc(C(=O)NCC(c2cccs2)N2CCOCC2)cc(OC)c1OC (stereo not drawn),-9.7%,-25.9%,-1.6%,9.1%,9.2,-0.7%
O=C(NCCC1CCN(C(=O)Nc2ccc(F)cc2)CC1)C1CCCC1,.,.,.,.,.,46.5%
CCOC(=O)C1(Cc2ccc(OC)cc2)CCN(C(=O)c2cccc3nccnc23)CC1,-14.6%,-19.8%,-2.5%,-1.9%,26.0,-21.7%
CC(C)(C)n1nnnc1C(c1cccnc1)N1CCN(c2ccccc2F)CC1 (stereo not drawn),-0.1%,0.3%,13.4%,4.9%,20.4,0.0%
O=C(CCn1ccc2cc(S(=O)(=O)N3CCCC3)ccc21)NCc1cccc(Br)c1,18.4µM*,?,.,.,.,-14.3%
CCOc1ccc2[nH]cc(-c3csc(N)n3)c2c1,?,10.3µM*,-12.0%,5.7%,-4.7,9.5%
O=[N+]([O-])c1cccc2c(N3CCCC3)ccnc12,8.2µM*,8.2µM*,-27.3%,?,-63.8*,8.3%
COc1ccccc1-c1ccc2c(c1)C(C)(Cc1ccccc1C#N)C(=O)N2 (stereo not drawn),20.6µM*,?,-26.7%,-17.4%,-27.6,-0.6%
O=C1CCc2cc(-c3csc(NC4CC4)n3)ccc2N1,.,.,.,.,.,35.5µM*
COc1nccnc1NC1CCN(C(=O)c2ccccc2)CC1,.,.,.,.,.,15.6%
CCCn1nc(C)c(NC(=O)CC[C@H]2NC(=O)c3ccccc3NC2=O)c1C,.,.,.,.,.,20.6%
Cc1ccc(Cc2c(-c3cccc(Br)c3)nc3c4ccccc4ccn23)cc1,.,.,.,.,.,88.1%
Cc1ccc2c(c1)C(=O)N1[C@H]3c4cc(Br)ccc4OC[C@@H]3[C@H](c3ccccc3)[C@]1(C)C(=O)N2,23.1µM*,23.1µM*,?,?,-23.0,-17.2%
COc1ccc(CNC(=O)CCCn2ccc3cc(S(=O)(=O)N4CCCC4)ccc32)cc1,18.4µM*,11.6µM*,?,?,36.8,-5.2%
COc1ccccc1N1CCN(C(=O)c2cc3c(C)nc4ccccc4c3o2)CC1,6.51µM*,4.11µM*,?,-24.4%,-27.5,11.7%
Cn1ccc2c(N3c4ccccc4CCc4ccccc43)cc3c(c21)C1CCC3C1 (stereo not drawn),2.31µM*,5.17µM*,?,?,-16.3,-50.3%
CCCN(N=Nc1cccc([N+](=O)[O-])c1)c1cccc([N+](=O)[O-])c1,?,?,12.3%,7.1%,-50.6*,6.9%
OC[C@@H]1CN(Cc2ccco2)C[C@H](n2cnc3c(N4CCN(c5ccccc5)CC4)ncnc32)O1,23.1µM*,23.1µM*,-10.3%,-9.4%,9.2,-9.9%
CC(Sc1n[nH]c(C(C)C)n1)C(=O)c1c[nH]c2ccccc12 (stereo not drawn),.,.,.,.,.,7.6%
COc1ccccc1-c1nc(C(=O)NC(C)C)n2ccncc12,.,.,.,.,.,3.4%[176 µM]
CCc1ccccc1NC(=O)Cn1c(=O)oc2ccccc21,2.31µM*,0.461µM*,.,.,.,4.4%
SMILES,TDP1 cell CPT,DT40 TDP1 no CPT,HT1080-NT tox,HT1080 IDH1KD tx,IL-1B inflam inh,ALOX12 inh
COc1cc(/C=C2\C(=O)ON=C2c2ccc(Cl)cc2)ccc1O,16.4µM*,23.1µM*,7.0%,8.8%,-94.5*,?
O=C1CCCCN1CC(=O)N1CCCC(Nc2ccc(F)c(F)c2)C1 (stereo not drawn),20.6µM*,?,7.3%,22.4%,10.3,0.0%
Cc1ccc(NC(=O)C2CC(=O)N(C(C)C)C2)cc1C (stereo not drawn),-15.0%,-16.6%,14.8%,4.2%,-64.6*,0.0%
Cc1ccc(S(=O)(=O)N(CC(=O)N2CCN(C)CC2)Cc2ccc(Cl)cc2)cc1,.,.,.,.,.,-28.1%
COCC(=O)NC1CCC12CCN(C(=O)c1ccc(OC)cc1)CC2 (stereo not drawn),.,.,.,.,.,13.7%
CCOc1ccccc1N(CC(=O)Nc1ccc(OC)c(OC)c1)S(=O)(=O)c1ccccc1,?,?,-2.6%,-7.9%,10.1,0.0%
COc1cc(NC(=O)c2[nH]c(C)c(C(C)=O)c2C)cc(OC)c1OC,-23.6%,-28.0%,7.0%,-1.0%,-14.8,?
O=C(COC(=O)c1c[nH]c2ccccc12)Nc1cccc2ccccc12,.,.,.,.,.,5.4%
Cc1ccc(Cl)cc1N1CCN(C(=O)c2cc3ccc4cccnc4c3[nH]2)CC1,?,?,.,.,.,-9.3%
Nc1ccc(N2CCCCC2)c2nonc12,25.9µM*,16.4µM*,?,-12.3%,8.5,?
COCCn1ncc(N2CCC(C(=O)Nc3ccc(N4CCOCC4)cc3)C2)cc1=O (stereo not drawn),.,.,.,.,.,23.6%
COc1ccc(Nc2nc(N)nc(CSc3nc4cc(OC)ccc4s3)n2)cc1,11.6µM*,14.6µM*,.,.,.,?
O=C(COc1cc2oc(=O)cc(-c3ccccc3)c2cc1Cl)NCCN1CCOCC1,4.11µM*,7.31µM*,-8.8%,1.1%,23.2,0.0%
CCS[C@H]1CCN2C(=O)c3cc(-c4ccccc4F)ccc3NC(=O)[C@H]12,.,.,.,.,.,2.6%[176 µM]
CCN1C(=O)C2C(c3cccc(F)c3)NC(C)(C(=O)OC)C2C1=O (stereo not drawn),-10.8%,-7.9%,16.4%,21.3%,6.0,-9.1%
O=C1Nc2ccccc2/C1=C/C(=O)c1cccs1,6.51µM*,8.2µM*,?,?,-119.5*,?
COc1ccccc1NS(=O)(=O)c1cc(NC(=O)c2cnccn2)ccc1N1CCOCC1,-17.0%,0.0%,3.0%,-9.0%,4.7,10.9%
CCN(CC)CCSc1nnc2c3cc(C)ccc3n(Cc3ccccc3)c2n1,?,20.6µM*,16.4µM*,23.1µM*,-67.3*,0.0%
